Source: PubChem BioAssay
Gal4-VP16 FLuc – counter-screen for ROR gamma inhibitors: Gal4-VP16 reporter. 3.5% of 310,000 active. Drosophila S2 Gal4-VP16 UAS-luciferase, luminescence, 20 h. Potency, µM (titrated, usually from 53.6 µM), hits mostly inhibitors. AID 2546;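 further: Gal4-VP16 expression switched on by copper sulfate through the metallothionein promoter; nearly all actives have a fitted effect of over 50% in size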
p53 reactivation – mutant p53 re-activation in reporter cells | Potency, µM (titrated, usually from 92.2 µM), actives largely listed as activators | 0.063% of 320,000 active | H1299 p53-A138V BP100-luciferase reporter, luminescence, 24 h; further: nearly all actives have a fitted effect of over 45% in size
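H1299 (p53-null), stable ts p53-A138V + BP100-Luc; 1000 cells/well, Opti-MEM/10% FBS; cpd 4 pt, 1:5; 24 h, 37 deg C, 5% CO2; detection reagent 10 min RT; luminescence.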
Giardia killer – Giardia lamblia killing | Giardia lamblia trophozoite viability | activity change, % at 7.66 µM, hits read low | 0.15% of 340,000 active; in the data active means activity change below about -80%; inconclusive means between about -30% and that limit;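 further: parasites exposed to compound for two days anaerobically before the ATP read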
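Viability, read as ATP luminescence: trophozoites at 100 cells/well, compound added, 48 hrs anaerobic at 37 deg C, then 15-30 min room-temperature development before reading.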
ELG1 DNA repair – blocks ELG1-dependent DNA repair in HEK293T cells; HEK293T ELG1-luciferase reporter, luminescence, 16 h; DNA damage induced by 5-fluorouridine; 2.3% of 330,000 active; Potency, µM (doses to about 46.1 µM), actives largely listed as inhibitors; AID 504467; further: nearly all actives have a fitted effect of over 55% in size
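Step one: seed 2,000 cells per well. Step two: pin-transfer compound or DMSO alongside 5-fluorouridine. Step three: incubate 16 hr, 37 °C, 5% CO2. Step four: add ONE-Glo, wait 30 min, read luminescence.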
RORg inh – ROR gamma (mouse) transcription inhibition | Potency, µM (titrated, usually from 53.6 µM), usual class: inhibitors | AID 2551 | 5.4% of 310,000 active | Drosophila S2 Gal4-RORgamma UAS-luciferase reporter, 20 h; further: nearly all actives have a fitted effect of over 60% in size
Target sequence (P51450 whole entry, looked up, the tested form may be a part): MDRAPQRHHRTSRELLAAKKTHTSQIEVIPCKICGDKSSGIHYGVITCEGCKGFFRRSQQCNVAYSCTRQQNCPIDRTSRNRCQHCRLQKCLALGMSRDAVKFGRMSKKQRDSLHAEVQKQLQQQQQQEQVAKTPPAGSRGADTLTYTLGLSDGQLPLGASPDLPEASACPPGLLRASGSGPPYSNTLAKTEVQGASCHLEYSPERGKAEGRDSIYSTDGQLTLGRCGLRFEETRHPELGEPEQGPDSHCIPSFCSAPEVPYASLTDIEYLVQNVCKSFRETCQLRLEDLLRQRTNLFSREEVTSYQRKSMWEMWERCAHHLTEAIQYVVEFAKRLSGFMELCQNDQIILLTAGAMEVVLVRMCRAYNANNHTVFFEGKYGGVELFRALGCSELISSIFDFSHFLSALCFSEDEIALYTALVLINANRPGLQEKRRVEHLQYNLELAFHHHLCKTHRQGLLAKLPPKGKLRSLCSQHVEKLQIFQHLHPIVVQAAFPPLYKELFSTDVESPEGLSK
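Drosophila Schneider cells stably carrying a metallothionein-driven Gal4 DBD–ROR gamma fusion and a UAS-Photinus luciferase reporter were exposed to compound for 1 hr, then induced with copper sulfate (700 uM final) for 20 hr at ambient temperature before luminescence reading.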
BRCA1 expr act – BRCA1 expression activation; AID 624202; 1.1% of 380,000 active; MCF7-BRCA1-FFLuc reporter, luminescence, 48 h; response scale: scaled: vehicle 0%, 10 µM genistein 100%; Potency, µM (titrated, usually from 46.1 µM), usual class: activators; further: nearly all actives have a fitted effect of over 80% in size
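MCF7-BRCA1-FFLuc cells, 2000/well in phenol-red-free MEM, attached 2 h then treated 48 h at 37 C. Luciferase luminescence read 15 min after reagent; normalized to genistein maximum activation (10microM) and DMSO, concentration-response fitted.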
Hits are given with their value; – = inactive; ? = inconclusive; · = no result shown; [ ] = dose if it differs, or a comment. The list is not random: actives were taken first. Their share in the collection is about 7.6%. Unless noted, the call rests on the fitted dose curve; in most records, active means well fitted curve in the direction sought with a large enough effect; inconclusive means small, poorly fitted or top-dose-only effect, or another doubt; inactive means no such curve, though single readings can be large; an effect the other way counts as inactive or inconclusive.

SMILES	Gal4-VP16 FLuc	p53 reactivation	Giardia killer	ELG1 DNA repair	RORg inh	BRCA1 expr act
Cc1cc(C)c2cccc(NC(=S)NC(=O)c3ccccc3)c2n1	3.2µM	–	–	?	?	–
Cc1ccc(C(=O)O/N=C(\N)c2ccc(C(F)(F)F)cn2)cc1	?	?	–	?	–	?
COc1cccc(C(=O)/C=C/Nc2ccc(S(=O)(=O)Nc3ccc(C(C)=O)cc3)cc2)c1	–	?	–	–	?	–
C=CCNC(=O)c1ccc(C2SCC(=O)N2Cc2ccccc2)cc1 (centres undefined)	–	–	–	–	–	–
CCOC(=O)N1CCN(c2nc3ccc(C(=O)c4ccccc4)cc3n3cnnc23)CC1	–	–	–	?	–	–
O=C(c1ccc(Br)cc1)N(Cc1nc2ccccc2c(=O)[nH]1)C1CCCC1	?	–	–	?	16µM	–
CCOCCCn1c(SCC(=O)Nc2oc(C)c3c(C)n[nH]c(=O)c23)nc2ccccc2c1=O	·	·	–	·	·	–
CCCCn1c2c(c(=N)c3ccccc31)CCC2	–	–	–	1.6µM	–	–
O=C(CCN1C(=O)/C(=C/c2ccccc2)SC1=S)NC1CCS(=O)(=O)C1 (centres undefined)	?	–	–	–	–	–
CCCCC(=O)NCc1ccc2c(c1)cc(C)n2C	–	–	–	–	–	–
Cc1cccc(Nc2nc(-c3c(C)nc4ccccn34)cs2)c1	?	–	–	?	12.6µM	–
CCN(CC)CCn1c(NC(=O)c2ccccc2O)nc2ccccc21	5.01µM	–	–	–	2.51µM	–
COc1ccc(C(=O)NCCNC(=O)c2ccccn2)cc1	–	–	–	–	–	–
CC(=O)c1ccc(NC(=S)NCCc2cccc(Cl)c2)cc1	?	–	–	?	18µM	3.2µM
O=c1cc(-c2ccccc2)[nH]n1-c1nc2ccccc2[nH]1	–	?	–	?	?	–
O=C(N/N=C/c1ccc[nH]1)c1ccc(O)cc1	?	–	–	?	8.91µM	–
Cc1ccccc1C(=O)NC(=S)Nc1ccc(S(=O)(=O)N(C)c2ccccc2)cc1	?	–	–	–	11µM	–
COc1ccc(-c2nc3ccccc3c(C(=O)Nc3ccc(S(=O)(=O)Nc4cc(C)on4)cc3)c2C)cc1	–	–	–	13µM	?	–
Cc1cccc(-n2c(C)n[nH]c2=S)c1	–	–	–	–	11µM	–
CCOC(=O)CSc1nc(-c2ccccn2)ncc1OC	–	–	–	–	?	–
COc1ccc(/C=N/Nc2cc(N3CCCC3)nc(N3CCCC3)n2)cc1	–	–	–	?	12.6µM	–
Cc1ccc(/C=N/NC(=O)c2nnn(-c3nonc3N)c2C(C)C)s1	7.1µM	–	–	–	2.2µM	–
Cc1cccc(N2C(=O)N3[C@H](c4ccc(Br)cc4)[C@@H]4C(=O)N(C(C)(C)C)C(=O)[C@@H]4[C@]3(Cc3ccc(Cl)cc3)C2=O)c1	–	·	–	–	–	–
CC(=O)N(C)c1ccc(N=Nc2c(C)[nH]n(C(N)=S)c2=O)cc1	3.2µM	–	–	?	0.35µM	–
O/C(=C\c1nc2ccccc2[nH]1)c1cccs1	?	?	–	?	?	13µM
SMILES	Gal4-VP16 FLuc	p53 reactivation	Giardia killer	ELG1 DNA repair	RORg inh	BRCA1 expr act
CCn1c(N2CCN(S(=O)(=O)c3ccc(F)cc3)CC2)nc2ccccc21	–	–	–	?	–	–
CC(=O)c1ccccc1NC(=O)c1ccc(N2CCCC2=O)cc1	·	–	–	–	·	7.94µM
C(=N\Nc1nc2ccccc2[nH]1)/c1ccccn1	1.12µM	?	–	?	0.562µM	–
COc1cccc(-n2c(-c3ccccc3)c[nH]c2=S)c1	10µM	–	–	–	11µM	–
Cc1cc(C)c(NC(=O)Nc2ccccc2)c(C)n1	·	–	?	–	·	–
COc1cccc(/C=C/c2ccccn2)c1O	–	?	–	?	–	–
Cc1ccc(OCCCN2C(=O)C(=O)c3cccc(C)c32)cc1	13µM	–	–	–	7.9µM	–
O=C(NCc1ccco1)C(c1cccs1)N(C(=O)Cc1cccs1)c1ccccc1 (centres undefined)	–	–	–	?	–	–
CCCCOc1ccc(-c2ncc(N)cn2)cc1	–	–	–	?	–	2.5µM
Cc1ccc(CCNC(=O)C2CCC(=O)N(CC3CCCCC3)C2)cc1 (centres undefined)	–	–	–	–	–	–
CC1=Cc2ccccc2C(C#N)N1C(=O)c1ccccc1 (centres undefined)	12.6µM	–	–	?	?	–
CC(C)CCCCCCCCCCCCC(=O)NCC(=O)NC1C(O)C(O)C(Nc2ncnc3nc[nH]c23)OC1C(O)CO (centres undefined)	·	·	–	·	·	?
Cc1ccc(CNC(=O)CCCCCNc2nc(=S)[nH]c3ccccc23)cc1	–	–	·	?	?	·
Cc1cc(Cl)ccc1OCCCC(=O)Nc1cccnc1	?	–	–	?	–	–
Cc1cccc(NC(=O)CN2C(=O)CCS(=O)(=O)c3ccccc32)c1C	–	–	–	–	–	–
CCC(=O)Nc1nc2ccccc2n1CCN1CCOCC1	?	–	–	–	14µM	–
COc1cccc(-c2nc(-c3ccccn3)no2)c1	4.47µM	–	?	?	?	–
O=C(O)c1ccc(N/N=C/C(Br)=C/c2ccccc2)cc1	10µM	?	–	?	8.9µM	?
CCCN(CC(=O)Nc1ccccc1C)C(=O)C1CCN(c2ncnc3sc(C)c(C)c23)CC1	·	–	–	9.2µM	·	–
Cc1cccc(-n2nc([N+](=O)[O-])c(=NCc3cccnc3)n2O)c1	–	–	-88	–	?	–
Cc1cccnc1CN1CCN(Cc2nc(Cc3cccc(F)c3)no2)CC1	–	–	–	?	13µM	–
CCC1CCCCN1CCCNC(=O)CCCNC(=O)Cn1cnc2sc3c(c2c1=O)CCCC3 (centres undefined)	–	–	–	–	–	–
O=C1C=C(N2CCOCC2)C2(CCCCC2)O1	–	–	–	?	11µM	–
